# Experimental data from PubChem BioAssay (NCI).
# Compounds without any hit were thinned out: in the full panel of roughly 79,000, 15% have a hit. A number with no mark means an inactive call. Activity calls are given as the source filed them. No stated cut-off is given here; in the data, active means growth inhibition above about 70%; inactive means the rest.
# Tests used:
# [1] = NCI Yeast Anticancer Drug Screen. Data for the rad52 strain (AID 147);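 further: 0% = growth of vehicle-treated control cultures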; conditions: S. cerevisiae rad52 mutant growth inhibition, hits give high values
# Summary of the method: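 DNA repair-defective yeast; compound exposure; growth scored against vehicle controls.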
# [2] = NCI Yeast Anticancer Drug Screen. Data for the wt1 strain (AID 149);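 further: 0% = growth of vehicle-treated wt1 cultures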; conditions: S. cerevisiae wt1 strain (SPY 50644) growth inhibition, hits give high values
# Summary of the method: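 Vehicle-normalised growth inhibition; strain wt1; compound exposure.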
# [3] = NCI Yeast Anticancer Drug Screen. Data for the rad50EPP+ strain (AID 151);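 further: 0% = growth of vehicle-treated control cultures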; conditions: S. cerevisiae rad50 mutant strain, hits give high values
# Summary of the method: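 rad50EPP+ yeast treated with test compounds. Readout: growth vs vehicle control.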
# [4] = NCI Yeast Anticancer Drug Screen. Data for the mgt1 strain (AID 153); conditions: S. cerevisiae mgt1 mutant growth inhibition, hits give high values
# Summary of the method: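 Growth inhibition relative to vehicle controls was scored for the mgt1 yeast strain after compound exposure.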
# [5] = NCI Yeast Anticancer Drug Screen. Data for the rad50 strain (AID 155);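 further: 0% = growth of vehicle-only cultures of the same strain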; conditions: S. cerevisiae rad50 strain growth inhibition, hits give high values
# Summary of the method: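 A DNA repair-deficient yeast mutant serves as the test organism; compound-induced growth inhibition is calculated against vehicle-treated cells.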
# [6] = NCI Yeast Anticancer Drug Screen. Data for the mec2-1 strain (AID 157); conditions: S. cerevisiae mec2-1 strain, hits give high values
# Summary of the method: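 Growth inhibition is read against vehicle-treated controls after compound exposure of the mec2-1 yeast strain, which is defective in DNA damage repair or cell cycle control.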
# [7] = NCI Yeast Anticancer Drug Screen. Data for the rad14 strain (AID 159);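 further: 0% = growth of vehicle-treated control cultures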; conditions: S. cerevisiae rad14 strain growth inhibition, hits give high values
# Summary of the method: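 Vehicle-treated cultures served as the baseline for growth inhibition of a DNA repair-mutant yeast strain exposed to each compound.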
# [8] = NCI Yeast Anticancer Drug Screen. Data for the sgs1 mgt1 strain (AID 161);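 further: 0% = growth of cultures given vehicle only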; conditions: S. cerevisiae sgs1 mgt1 strain, hits give high values
# Summary of the method: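 Percent growth inhibition was derived by comparing compound-exposed mutant yeast with vehicle-exposed cultures. The strain carries alterations in DNA damage repair.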
# [9] = NCI Yeast Anticancer Drug Screen. Data for the CLN2oe strain (AID 163);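 further: 0% = growth of vehicle-only control cultures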; conditions: S. cerevisiae CLN2oe strain, hits give high values
# Summary of the method: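 Compound-treated yeast; growth vs vehicle ctrl = % inhibition. Genetically altered strain (cell-cycle control).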
# [10] = NCI Yeast Anticancer Drug Screen. Data for the cln2 rad14 strain (AID 165);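 further: 0% = growth equal to vehicle treated cultures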; conditions: S. cerevisiae cln2 rad14 strain, hits give high values
# Summary of the method: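 Growth inhibition, relative to vehicle-treated controls, is the read-out. The test organism is a yeast strain with defined genetic alterations, cln2 rad14.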
# [11] = NCI Yeast Anticancer Drug Screen. Data for the bub3 strain (AID 167); conditions: S. cerevisiae bub3 mutant strain, hits give high values
# Summary of the method: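 Inhibition values come from growth of compound-treated mutant yeast normalised to vehicle-treated controls.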
# [12] = NCI Yeast Anticancer Drug Screen. Data for the wt2 strain (AID 169);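 further: 0% = growth of vehicle-treated yeast cultures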; conditions: S. cerevisiae wt2 strain growth inhibition, hits give high values
# Summary of the method: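 Compound exposure of yeast; growth compared with vehicle controls; inhibition reported.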
# [13] = NCI Yeast Anticancer Drug Screen. Data for the mlh1 strain (AID 171);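 further: 0% = growth of vehicle-treated control cultures of the same strain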; conditions: S. cerevisiae mlh1 strain growth inhibition, hits give high values
# Summary of the method: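 Compounds are applied to a genetically altered yeast strain, and its growth is compared with that of vehicle-treated cultures to give percent inhibition.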
# [14] = NCI Yeast Anticancer Drug Screen. Data for the sgs1 strain (AID 173);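 further: 0% = growth of vehicle-only control cultures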; conditions: S. cerevisiae sgs1 mutant, hits give high values
# Summary of the method: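 Compounds applied to genetically altered yeast; growth compared with vehicle-treated cultures to give % inhibition.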
# [15] = NCI Yeast Anticancer Drug Screen. Data for the mlh1 rad18 strain (AID 175); conditions: S. cerevisiae mlh1 rad18 strain growth inhibition, hits give high values
# Summary of the method: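 Cells of a genetically altered yeast strain, deficient in DNA damage repair, were treated with compound. Their growth was then compared with that of vehicle-treated cultures to give inhibition.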
# [16] = NCI Yeast Anticancer Drug Screen. Data for the rad18 strain (AID 177); conditions: S. cerevisiae rad18 mutant growth inhibition, hits give high values
# Summary of the method: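 Compounds are applied to a repair-deficient yeast strain, and growth is compared with that of vehicle-treated cultures to give percent inhibition.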
# [17] = at 5.0 µM (retest, dose inferred, filed as 0.5)
# [18] = at 50.0 µM (retest, dose inferred, filed as 5.0)
structure (smiles),measurement,setting,value
O=C(O)c1cc2c(cc1S(=O)(=O)O)C1C(C3C2C2(Cl)C(Cl)=C(Cl)C3(Cl)C2(Cl)Cl)C2(Cl)C(Cl)=C(Cl)C1(Cl)C2(Cl)Cl (stereo not drawn),growth inhibition,[1]; at 1.2 µM,0%
same,growth inhibition,[1]; at 3.7 µM,3%
same,growth inhibition,[1]; at 11.0 µM,13%
same,growth inhibition,[1]; at 33.0 µM,78% (active)
same,growth inhibition,[1]; at 100.0 µM,95% (active)
same,growth inhibition,[2]; at 1.2 µM,2%
same,growth inhibition,[2]; at 3.7 µM,0%
same,growth inhibition,[2]; at 11.0 µM,3%
same,growth inhibition,[2]; at 33.0 µM,62%
same,growth inhibition,[2]; at 100.0 µM,96% (active)
same,growth inhibition,[3]; at 1.2 µM,3%
same,growth inhibition,[3]; at 3.7 µM,-2%
same,growth inhibition,[3]; at 11.0 µM,-52%
same,growth inhibition,[3]; at 33.0 µM,-84%
same,growth inhibition,[3]; at 100.0 µM,61%
same,growth inhibition,[4]; at 1.2 µM,2%
same,growth inhibition,[4]; at 3.7 µM,-1%
same,growth inhibition,[4]; at 11.0 µM,22%
same,growth inhibition,[4]; at 33.0 µM,92% (active)
same,growth inhibition,[4]; at 100.0 µM,96% (active)
same,growth inhibition,[5]; at 1.2 µM,2%
same,growth inhibition,[5]; at 3.7 µM,1%
same,growth inhibition,[5]; [17],17%
same,growth inhibition,[5]; at 11.0 µM,9%
same,growth inhibition,[5]; at 33.0 µM,63%
same,growth inhibition,[5]; [18],96% (active)
same,growth inhibition,[5]; at 50.0 µM,96.2% (active)
same,growth inhibition,[5]; at 100.0 µM,90% (active)
same,growth inhibition,[6]; at 1.2 µM,-3%
same,growth inhibition,[6]; at 3.7 µM,-2%
same,growth inhibition,[6]; [17],20%
same,growth inhibition,[6]; at 11.0 µM,0%
same,growth inhibition,[6]; at 33.0 µM,85% (active)
same,growth inhibition,[6]; [18],96% (active)
same,growth inhibition,[6]; at 50.0 µM,95.4% (active)
same,growth inhibition,[6]; at 100.0 µM,96% (active)
same,growth inhibition,[7]; at 1.2 µM,0%
same,growth inhibition,[7]; at 3.7 µM,3%
same,growth inhibition,[7]; at 11.0 µM,24%
same,growth inhibition,[7]; at 33.0 µM,84% (active)
same,growth inhibition,[7]; at 100.0 µM,96% (active)
same,growth inhibition,[8]; [17],37%
same,growth inhibition,[8]; [18],97% (active)
same,growth inhibition,[8]; at 50.0 µM,94.4% (active)
same,growth inhibition,[9]; at 1.2 µM,-4%
same,growth inhibition,[9]; at 3.7 µM,-5%
same,growth inhibition,[9]; at 11.0 µM,-11%
same,growth inhibition,[9]; at 33.0 µM,51%
same,growth inhibition,[9]; at 100.0 µM,88% (active)
same,growth inhibition,[10]; [17],11%
same,growth inhibition,[10]; [18],97% (active)
same,growth inhibition,[10]; at 50.0 µM,93.7% (active)
same,growth inhibition,[11]; at 1.2 µM,-3%
same,growth inhibition,[11]; at 3.7 µM,-5%
same,growth inhibition,[11]; [17],2%
same,growth inhibition,[11]; at 11.0 µM,-11%
same,growth inhibition,[11]; at 33.0 µM,74% (active)
same,growth inhibition,[11]; [18],98% (active)
same,growth inhibition,[11]; at 50.0 µM,94.8% (active)
same,growth inhibition,[11]; at 100.0 µM,94% (active)
same,growth inhibition,[12]; at 1.2 µM,1%
same,growth inhibition,[12]; at 3.7 µM,0%
same,growth inhibition,[12]; at 11.0 µM,12%
same,growth inhibition,[12]; at 33.0 µM,90% (active)
same,growth inhibition,[12]; at 100.0 µM,96% (active)
same,growth inhibition,[13]; at 1.2 µM,-2%
same,growth inhibition,[13]; at 3.7 µM,-2%
same,growth inhibition,[13]; at 11.0 µM,11%
same,growth inhibition,[13]; at 33.0 µM,95% (active)
same,growth inhibition,[13]; at 100.0 µM,97% (active)
same,growth inhibition,[14]; at 1.2 µM,-4%
same,growth inhibition,[14]; at 3.7 µM,-1%
same,growth inhibition,[14]; at 11.0 µM,21%
same,growth inhibition,[14]; at 33.0 µM,92% (active)
same,growth inhibition,[14]; at 100.0 µM,96% (active)
same,growth inhibition,[15]; [17],67%
same,growth inhibition,[15]; [18],98% (active)
same,growth inhibition,[15]; at 50.0 µM,96.3% (active)
same,growth inhibition,[16]; at 1.2 µM,-1%
same,growth inhibition,[16]; at 3.7 µM,-1%
same,growth inhibition,[16]; at 11.0 µM,-8%
same,growth inhibition,[16]; at 33.0 µM,82% (active)
same,growth inhibition,[16]; at 100.0 µM,95% (active)
